Bioassay records from PubChem BioAssay.
A selection: hits, their analogues and other compounds. The true share with any hit is near 21%.
Gal4-VP16 FLuc: inhibits Gal4-VP16 luciferase reporter, ROR gamma counter-screen. Drosophila S2 Gal4-VP16 UAS-luciferase, luminescence, 20 h. Potency, µM (top dose mostly 53.6 µM), for the others: at the highest dose activity, negative = inhibition, hits mostly inhibitors. 310,000 tested, 3.5% active. AID 2546;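 note: Gal4-VP16 expression switched on by copper sulfate through the metallothionein promoter; potency is the fitted concentration of half-maximal effect; nearly all actives have a fitted effect of over 50% in size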
ELG1 repair inh: ELG1-dependent DNA repair inhibition. HEK293T ELG1-luciferase reporter, luminescence, 16 h; DNA damage induced by 5-fluorouridine. Potency, µM (doses to about 46.1 µM), without a hit: at the highest dose activity change, negative = inhibition, usual class: inhibitors. 330,000 tested, 2.3% active; note: potency is the fitted concentration of half-maximal effect; nearly all actives have a fitted effect of over 55% in size
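Overnight (16 hr) co-exposure of 2,000 cells/well to 5-fluorouridine and compound at 37 °C preceded detection. Luciferase was quantified via ONE-Glo luminescence; loss of signal denotes inhibition.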
DT40 TDP1 no CPT: qHTS for Inhibitors of human tyrosyl-DNA phosphodiesterase 1 (TDP1): qHTS in cells in absence of CPT; Potency, µM (top dose mostly 46.2 µM), for inactives: at the highest dose activity change, negative = growth inhibition, hits mostly inhibitors; 420,000 tested, 15% active; DT40 Tdp1-/- hTDP1 cells, no CPT, ATP luminescence, 48 h; AID 686978, 2013; note: potency is the fitted concentration of half-maximal effect; nearly all actives have a fitted effect of over 55% in size
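DT40 Tdp1-/-;hTDP1 cells, no CPT (DMSO vehicle only), 400 cells/well; compounds pin-transferred; ≥48 hr, 37 °C; CellTiter-Glo 30 min RT dark, luminescence read.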
DT40 TDP1 CPT: growth inhibition of DT40 Tdp1-/-;hTDP1 cells with camptothecin (screen for TDP1 inhibitors); chicken DT40 Tdp1-/-;hTDP1 cells + 20 nM CPT, ATP luminescence, 48 h; Potency, µM (titrated, usually from 46.2 µM), without a hit: top-dose activity change, negative = growth inhibition, hits mostly inhibitors; 420,000 tested, 12% active; note: potency is the fitted concentration of half-maximal effect; nearly all actives have a fitted effect of over 55% in size
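Chicken DT40 Tdp1-/- cells complemented with human TDP1, 400 cells/well, exposed to compounds plus 20 nM camptothecin for at least 48 h at 37 C; viability read as ATP content by CellTiter-Glo luminescence.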
RORg inh: inhibitors of mouse ROR gamma transcriptional activity. 310,000 tested, 5.4% active. P51450. Potency, µM (titrated, usually from 53.6 µM), for inactives: top-dose activity change, negative = inhibition, hits mostly inhibitors. Drosophila S2 Gal4-RORgamma UAS-luciferase reporter, 20 h; note: potency is the fitted concentration of half-maximal effect; nearly all actives have a fitted effect of over 60% in size
Target sequence (P51450 whole entry, looked up, the tested form may be a part): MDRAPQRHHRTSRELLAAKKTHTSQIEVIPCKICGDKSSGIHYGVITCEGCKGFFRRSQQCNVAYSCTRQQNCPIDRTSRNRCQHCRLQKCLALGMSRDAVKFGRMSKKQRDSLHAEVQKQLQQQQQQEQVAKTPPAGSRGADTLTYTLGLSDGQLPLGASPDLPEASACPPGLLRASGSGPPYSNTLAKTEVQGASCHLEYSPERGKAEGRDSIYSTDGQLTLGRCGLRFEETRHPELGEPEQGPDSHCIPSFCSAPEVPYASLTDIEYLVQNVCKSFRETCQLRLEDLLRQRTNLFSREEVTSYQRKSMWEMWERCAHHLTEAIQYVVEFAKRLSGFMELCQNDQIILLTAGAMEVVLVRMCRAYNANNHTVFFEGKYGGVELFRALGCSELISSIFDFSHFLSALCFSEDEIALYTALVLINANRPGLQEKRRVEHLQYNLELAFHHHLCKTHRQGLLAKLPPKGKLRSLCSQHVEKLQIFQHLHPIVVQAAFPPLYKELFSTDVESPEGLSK
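Drosophila S2 cells stably expressing Gal4-DBD/mouse RORγ fusion under metallothionein promoter plus UAS-luciferase; compound 1 h, then 700 uM CuSO4 induction for 20 h at ambient temperature; inhibition read as reduced luminescence.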
IL-1B inflam inh: blocks inflammasome-driven IL-1 beta release; THP-1 LPS/ATP IL-1B secretion, AlphaLISA, 16 h; active compounds read low; activity change, % at 57.5 µM; 360,000 tested, 4.7% active; AID 743279; in the data active = activity change below about -50%; inconclusive = mostly about -30% to -49%
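Secreted IL-1B measured by AlphaLISA bead assay after 16 h compound exposure of THP-1 cells; compounds (final up to 57.5 uM) added 1 h before LPS (250 ng/mL) and ATP (1.25 mM) stimulation; lower signal means less secretion.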
Active calls of the source: *; ? = inconclusive; nt = no result shown; ! = not active in a repeat; [ ] = dose if it differs, or a comment. Unless noted, calls come from the whole dose curve; as a rule, active = well fitted curve in the direction sought with a large enough effect; inconclusive = small, poorly fitted or top-dose-only effect, or another doubt; inactive = no such curve, though single readings can be large; an effect the other way counts as inactive or inconclusive. % is set by controls: 0 for no effect and ±100 for the full control effect.

SMILES	Gal4-VP16 FLuc	ELG1 repair inh	DT40 TDP1 no CPT	DT40 TDP1 CPT	RORg inh	IL-1B inflam inh
COCC(=O)N1CCC2(CC1)CN(C(=O)Nc1ccc(OC)cc1)C2	12%	nt	11%	4%	-33%	nt
COCCCN=Cc1c(C)[nH]n(-c2ccc(Br)c(C)c2)c1=O	6.3µM*	?	?	?	7.1µM*	9
Cc1ccc(Nc2nc3nonc3[nH]c2=O)cc1	9%	?	-10%	1%	33%	19
Cc1cc2c(c(-c3nc4ccccc4s3)c1)OC(CNC(=O)c1occc1C)C2 (stereo unspecified)	nt	nt	?	19%[9.04 µM]	nt	nt
C[C@@H](C(=O)NCCc1ccccc1F)N1C(=O)N2CCc3c([nH]c4ccccc34)[C@@]2(C)C1=O	-8%	-28%	9.2µM*	12µM*	44%	-10
Nc1ncnc(Nc2ccc(F)cc2)n1	7%	19%	15%	6%	18%	14
O=C(Cn1nc(C(F)F)cc1C(F)F)NNC(=S)Nc1ccc([N+](=O)[O-])cc1	?	9%	23%	18%	10µM*	26
COc1ccc(/C=N/NC(=O)c2ccncc2)cc1[N+](=O)[O-]	3%	14%	11%	-14%	8%	-8
Cc1ccc(S(=O)(=O)Nc2ccnc3ccccc23)cc1	7%	-12%	21µM*	?	14%	-8
O=C(C[C@H]1C[C@@H]2c3cc(NC(=O)Nc4ccccc4F)ccc3O[C@@H]2[C@H](CO)O1)NCc1ccccn1	nt	nt	16µM*	?	nt	-1
FC(F)(F)c1ccccc1-c1ccc2ncnc(N3CCOCC3)c2c1	-22%	nt	?	?	11%	nt
O=C(NC(=S)NC1CCC(O)CC1)c1ccco1 (stereo unspecified)	nt	?	8%	7%	nt	2
N=C(N)N1CCc2ccccc2C1	-6%	10%	-17%	6%	-3%	nt
Cc1cc(N2CCN(C(=O)c3[nH]c(C(F)(F)F)nc3-c3ccccc3)CC2)c2ccccc2n1	nt	nt	15µM*	16µM*	nt	43
COc1ccc(-c2nc(CCNC(=O)c3ccco3)cs2)cc1OC	7%	?	21µM*	?	28%	-9
CCC(=O)NC(=S)Nc1ccccc1C(=O)NC1CCCCC1	?	0%	-24%	-22%	28%	0
CCC(C)Nc1nc2c(c(=O)n(C)c(=O)n2C)n1Cc1ccc(Cl)cc1 (stereo unspecified)	-5%	?	23µM*	13µM*	27%	-27
CC1CCC(NC(=O)c2[nH]c(C(F)(F)F)nc2-c2ccccc2)CC1 (stereo unspecified)	nt	nt	-26%	-19%	nt	-7
C=CCC[C@@H](Cc1ccc(F)cc1)C(=O)OC[C@@H]1CCCN1C(=O)[C@H](CC=C)CC(=O)N[C@H](CO)Cc1ccccc1	nt	?	18µM*	?	nt	?
Cc1noc(C)c1CSCC(=O)Nc1nc(-c2ccc(F)c(F)c2)cs1	nt	?	8.2µM*	23µM*	nt	-81*
C=CCn1c(=N)n(CC(=O)OC)c2ccccc21	-6%	8%	-2%	2%	-9%	20
CCN(CC)C(=O)[C@H]1C[C@H](CC(=O)NC/C=C(\C)CCC=C(C)C)C(=O)N2CCc3c([nH]c4cc(-c5ccco5)ccc34)[C@]12C	nt	2%	?	?	nt	-65*
CN(C)c1ccc(O)c2c1C[C@H]1C[C@H]3[C@H](N(C)C)C(=O)C(C(N)=O)=C(O)[C@@]3(O)C(=O)C1=C2O	nt	nt	21µM*!	6.5µM*	nt	nt
O=C(c1ccco1)N1CCN(C(=O)c2ccc(-c3ccc([N+](=O)[O-])cc3)o2)CC1	nt	?	?	23µM*	nt	-3
COc1cccc(C(=O)Nc2ccccc2-c2nc(-c3ccc(C)cc3)no2)c1	nt	nt	-10%	0%	nt	nt
